# Hits are enriched below; roughly 1.9% of the tested compounds scored in any of these assays.
# PP1 counter: counter-screen for PP5 inhibitors: inhibitors of human PP1-alpha | inhibition, % at 6.7 µM | 320,000 tested, 0.9% active | purified PP1alpha, OMFP fluorescence | P62136;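 active = inhibition above the mean inhibition of all tested compounds plus 3 SD, computed separately for each screening campaign, cut at about 15% in these data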
# PP5 inh: inhibitors of human protein phosphatase 5 (PP5). P53041. purified PP5c, OMFP substrate fluorescence. inhibition, % at 6.7 µM. 320,000 tested, 0.18% active;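 active = inhibition above the campaign's mean inhibition across all tested compounds plus 3 SD, cut at about 9.5% in these data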
# Cardio protect: protects H9c2 cardiomyocytes from peroxide injury; H2O2 injury protection, ATPLite, 2 h; protection from H2O2 cell death, % at 20 µM; 360,000 tested, 0.63% active;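 active = compounds giving at least 50% protection of heart cells from peroxide-induced death in the single-dose screen, raw or plate-pattern-corrected value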
# ATG4B inhibitor: inhibitors of human ATG4B cysteine protease; inhibition, % at 8.33 µM; AID 504462; Q9Y4P1; 340,000 tested, 0.51% active; ATG4B cleavage of LC3-PLA2, NBD-HPC fluorescence, 1 h; in the data active = inhibition above about 40%
# Target sequence (Q9Y4P1 whole entry, looked up): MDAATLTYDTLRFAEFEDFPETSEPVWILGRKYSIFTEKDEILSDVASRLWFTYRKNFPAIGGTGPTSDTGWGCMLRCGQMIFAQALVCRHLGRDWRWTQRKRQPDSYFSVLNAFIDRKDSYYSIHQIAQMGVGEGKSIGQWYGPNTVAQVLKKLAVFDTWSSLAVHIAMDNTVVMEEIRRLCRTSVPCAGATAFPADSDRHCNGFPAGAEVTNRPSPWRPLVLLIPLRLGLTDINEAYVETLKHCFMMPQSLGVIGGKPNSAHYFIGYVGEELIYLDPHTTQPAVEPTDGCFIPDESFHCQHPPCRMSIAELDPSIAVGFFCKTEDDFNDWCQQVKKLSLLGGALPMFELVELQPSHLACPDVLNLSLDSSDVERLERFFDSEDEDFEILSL
# ATG4B conf: ATG4B (human) inhibition, single-dose confirmed; shares compounds with ATG4B inhibitor; ATG4B protease fluorescent substrate cleavage assay; inhibition, % at 8.33 µM; 320 tested, 92% active; AID 504757; in the data active = inhibition above about 39%
# PLA2 counter: counter-screen for ATG4B inhibitors: human phospholipase A2; shares compounds with ATG4B inhibitor; purified PLA2, NBD-C6-HPC fluorescence, 45 min; inhibition, % at 8.33 µM; 1,600 tested, 66% active; AID 588402; in the data active = inhibition above about 50%
# Target sequence (P04054 whole entry, looked up): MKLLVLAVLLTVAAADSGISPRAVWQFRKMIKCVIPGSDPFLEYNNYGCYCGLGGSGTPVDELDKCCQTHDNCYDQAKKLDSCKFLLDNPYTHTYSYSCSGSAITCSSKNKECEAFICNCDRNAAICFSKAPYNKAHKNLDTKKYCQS
# Hits are given with their value; i = inactive; nt = not tested or not shown; ! = a repeat was not active.
SMILES,PP1 counter,PP5 inh,Cardio protect,ATG4B inhibitor,PLA2 counter,others
Cc1ccc(NC(=S)NC2CC3CCCC(C2)N3Cc2cccs2)cc1 (centres undefined),i,i,i,i,nt,
NC(=O)C1Cc2ccccc2CN1C(=O)c1nn(Cc2ccccc2)c(=O)c2ccccc12 (centres undefined),i,i,i,41,61,
Cc1ccccc1OCC(=O)N1CCCCCCC1,i,i,i,i,nt,
Cc1sc2nc3c(SC(C)C(=O)O)cc(C(=O)c4ccccc4O)cn3c(=O)c2c1C (centres undefined),i,i,i,52,53,
Cc1ccc(CC(C)(O)CC(C)(O)Cc2ccc(C)cc2)cc1 (centres undefined),nt,nt,i,nt,nt,
Nc1nn(-c2ccccc2)c(N)c1N=Nc1ccccc1,i,i,i,45,i,ATG4B conf=64
c1ccc(CSc2nnc(-c3cccs3)n2Cc2ccco2)cc1,i,i,i,58.5,60.0,
COc1ccc(-c2cc(-c3ccc(O)cc3)nc(N)c2C#N)cc1,i,i,i,i,nt,
CCCCCCCCCCCCCCCC[n+]1ccccc1,nt,nt,i,59!,i,ATG4B conf=39
CC(C)c1ccc(NC2CCCN(C(=O)c3cc(C(C)C)nc(N)n3)C2)cc1 (centres undefined),i,i,i,75,77,
CCCCn1c(N)c(N(CCOC)C(=O)COC(=O)COc2cc(C)c(Cl)cc2C(C)C)c(=O)[nH]c1=O,i,i,i,51,58,
C[C@H](NC(=O)COc1ccc(Cl)cc1)C(=O)N1CCC2(CC1)NCCc1[nH]cnc12,i,i,i,i,nt,
CC(NC(=O)c1cc(S(=O)(=O)N2CCCC2)ccc1Cl)c1ccccn1 (centres undefined),i,i,i,i,nt,
Clc1cccc(-c2nnc(SC/C=C/c3ccccc3)n2Cc2ccco2)c1,16,i,i,55,56,
Cc1cc(N2C(=O)C(O)=C(C(=O)c3ccco3)C2c2ccc(O)cc2)no1 (centres undefined),i,i,i,i,nt,
CCOC(=O)C1=C(COC(=O)c2cccc(Br)c2)NC(=O)NC1C (centres undefined),i,i,i,i,nt,
Cn1cnnc1SCC(=O)Nc1ccc(S(N)(=O)=O)cc1,i,i,i,i,nt,
Nc1c(C(=O)Nc2ccc3c(c2)OCCO3)nnn1Cc1cccc(Br)c1,i,i,i,41,i,
CCOc1cc2c(C#N)c(N3CCCC3)nc(N)c2c(N)n1,i,i,i,i,nt,
Cc1nc2ccccc2c(=O)n1CCc1ccccc1,i,i,i,i,nt,
CN1C(=O)CSc2ccc(NC(=O)NCc3ccc(F)cc3)cc21,i,i,i,64,79,
CCc1ccccc1NC(=S)NC1CC2CCCC(C1)N2Cc1cccs1 (centres undefined),i,i,i,48,i,
C#CCOCCOCCOCCNc1nc(N2CCN(C(=O)CCCCCCCCCCNC(=O)[C@H](CCCCN)n3cc(C[C@@H](C)CC)nn3)CC2)nc(N2CCN(C(=O)CCCCCCCCCCNC(=O)[C@H](CCCN=C(N)N)n3cc(C[C@@H](C)CC)nn3)CC2)n1,68,i,i,88,81,
COc1ccc(N2CCN(C(=O)c3cc(C)on3)CC2)cc1,i,i,i,i,nt,
Brc1ccc(-c2nnc3n2C2(CCCC2)Cc2ccccc2-3)o1,i,i,i,52,63,
SMILES,PP1 counter,PP5 inh,Cardio protect,ATG4B inhibitor,PLA2 counter,others
O=C(O)c1cc(Br)ccc1NN=C1CCCCC1,i,i,i,50,i,ATG4B conf=62
CCc1ccccc1N1CCN(S(=O)(=O)c2cc(OC)ccc2OC)CC1,i,i,i,57,52,
CCOC(=O)CSc1nc(C(C)C)nc2sc(C)c(C)c12,i,i,i,62,59,
Cc1ncc(CO)c2c1Oc1nc(-c3ccccc3)nc(SCC(=O)N3CCOCC3)c1C2,i,i,i,i,nt,
CCOc1ccc(-n2nnnc2SCC(=O)c2ccccc2)cc1,i,i,i,41.3,51.3,
O=C1NN(c2ccc(F)c(Cl)c2)C(=O)/C1=C\c1cccc(OC(=O)c2cccs2)c1,15,i,i,60,57,
CCOc1cc(/C=C2\C(=O)N(c3nc(-c4ccc(Br)cc4)cs3)N=C2c2ccccc2)ccc1O,i,i,i,53,i,ATG4B conf=66
Cc1ccsc1C(=O)NCCC(c1ccccc1)c1ccccc1,i,i,i,41,i,
CN(C(=O)c1ccccc1OCc1ccc(F)cc1)c1c(N)n(Cc2ccccc2)c(=O)[nH]c1=O,nt,nt,i,i,nt,
COC(=O)C(Sc1nc(C)cc(C)c1C#N)c1ccccc1 (centres undefined),i,i,i,50,56,
O=C(NC1CCc2ccccc21)C1CCN(S(=O)(=O)c2ccc(Cl)cc2)CC1 (centres undefined),i,i,i,46,i,
COc1ccc(-n2c(CCc3ccccc3)nnc2SCC(=O)c2ccccc2)cc1,i,i,i,60.4,61.2,
Cc1ccc2nc(-c3ccc(C#N)cc3)c(Cc3cccc(Cl)c3)n2c1,nt,nt,i,nt,nt,
Cc1ccc(NC(=O)c2oc3ccc(S(=O)(=O)N4CCOCC4)cc3c2C)cc1C,i,i,i,i,nt,
CCCNC(=S)N1CCN(c2nc(C)nc3sc4c(c23)CCCC4)CC1,i,i,i,49,78,
CC(C)C(NC(=O)c1c(F)cccc1F)C(=O)NC1CC(C)(C)NC(C)(C)C1 (centres undefined),i,i,i,i,nt,
COc1ccc(CNC(=O)[C@@H]2CC=C[C@@H]3CCN(Cc4ccc(Cl)c(Cl)c4)C(=O)[C@@H]32)cc1,i,i,i,i,nt,
Cc1ccc(S(=O)(=O)N2CCC(C(=O)NCc3ccccc3Cl)CC2)cc1,i,i,i,46,i,ATG4B conf=67
CCOc1ccc(C(=O)Nc2ccc(NC(=S)NC(=O)CC)cc2)cc1Cl,i,i,i,i,nt,
Cc1c(Cl)cccc1NC(=S)NCCc1ccc(C(F)(F)F)cc1,i,i,i,89,94,
C(=NN1CCCCCC1)c1ccc2c(c1)OCO2,nt,nt,i,i,nt,
COc1ccc(C(=O)CSc2nnc(CCc3ccccc3)n2-c2ccccc2)cc1,i,i,i,i,nt,
O=C(Nc1cc(C(=O)Nc2ccccc2C(=O)O)cc(C(=O)Nc2ccccc2C(=O)O)c1)c1ccccc1,i,i,i,68,84,
CC(C)N(Cc1ccccc1)C(=O)C1CCN(c2ncnc3c2nc2n3CCCCC2)CC1,i,i,i,72,76,
O=C(NCCc1ccc(F)cc1)c1ccc(NS(=O)(=O)c2ccc3[nH]c(=O)[nH]c3c2)cc1,i,i,i,i,nt,
SMILES,PP1 counter,PP5 inh,Cardio protect,ATG4B inhibitor,PLA2 counter,others
COc1cc(-c2nc(C(=O)NCC3CCCO3)cc3c2[nH]c2ccccc23)cc(OC)c1OC (centres undefined),i,i,i,i,nt,
CSCCC(NS(=O)(=O)c1ccccc1F)C(=O)NCc1cccnc1 (centres undefined),i,i,i,i,nt,
CCCc1ccc(C(C)NC(=S)NCc2ccc(F)cc2)cc1 (centres undefined),i,i,i,59,70,
COc1ccc(S(=O)(=O)N(Cc2cccs2)C2CCCC2)cc1,i,i,i,50,54,
CCOc1ccc(-n2c(=S)sc3c(=O)[nH]c(SCC(=O)NC(C)CC)nc32)cc1 (centres undefined),i,i,i,i,nt,
CCn1c(N2CCN(S(=O)(=O)c3ccc(Cl)cc3)CC2)nc2ccccc21,i,i,i,60,67,
O=C(CCNC(=O)C1CCN(S(=O)(=O)c2ccccc2)CC1)NCCc1cccc(F)c1,i,i,i,i,nt,
Cc1onc(-c2ccccc2)c1C(=O)N/N=C/c1cccs1,i,i,i,i,nt,

# Bioassay records as filed in PubChem.
